Laboratory results taken from PubChem BioAssay (NCI).
The panel holds about 79,000 compounds, 15% with a hit somewhere; the sample as a whole holds those more often. Calls of active or inactive are those of the source. No stated cut-off is given here; in the data, active means growth inhibition above about 70%; inactive means the rest.

assay: NCI Yeast Anticancer Drug Screen. Data for the mlh1 rad18 strain (AID 175); conditions: S. cerevisiae mlh1 rad18 strain growth inhibition; at 50.0 µM (retest, dose inferred, filed as 5.0); active compounds read high
Outline: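 Vehicle-treated cultures served as the reference for growth inhibition in a yeast strain carrying DNA damage repair alterations exposed to each compound.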

Structure (SMILES)	growth inhibition
CC1=CC2OC3CC4OC(=O)/C=C/C=C/C(C(C)O)OCC(=O)C(C)CC(=O)OCC2(CC1)C4(C)C31CO1 (stereo not drawn)	99% (active)
Cc1cc(=O)oc2c3c(ccc12)OC(c1ccc(Br)cc1)CC3=O (stereo not drawn)	15% (inactive)
OCC(O)C(O)C(O)/C=N\Nc1ccccc1 (stereo not drawn)	42% (inactive)
CN(C)Cc1ccc2[nH]c3c(c2c1)CCCC3	93% (active)
CC(C)CCCC(C)C1CCC2C3CC=C4OC(=O)CCC4(C)C3CCC12C (stereo not drawn)	94% (active)
CC(C(=O)c1ccc2cc(Br)c3ccccc3c2c1)N(C)C (stereo not drawn)	99% (active)
O=[N+]([O-])c1ccccc1SCc1ccccc1	74% (active)
C(=P(c1ccccc1)(c1ccccc1)c1ccccc1)[P+](c1ccccc1)(c1ccccc1)c1ccccc1	99% (active)
CCOC(=O)N1CCN(C(=S)N/N=C(\C)c2ncccn2)CC1	99% (active)
CCC1(C)C(C#N)(C#N)C1(C#N)C#N	95% (active)
Cc1ccccc1C(O)(c1ccccc1C)C1(O)CCN(C)CC1	-2% (inactive)
Oc1c(C(Nc2ccccn2)c2ccccc2)ccc2cccnc12 (stereo not drawn)	96% (active)
Cc1ccc(C(CN(C)C)C(=O)c2ccccc2)cc1C (stereo not drawn)	98% (active)
COC(=O)/C=C(\NC1CC(OC2C[C@](O)(C(C)=O)Cc3c(O)c4c(c(O)c32)C(=O)c2c(OC)cccc2C4=O)OC(C)C1O)C(=O)OC (stereo partly drawn)	98% (active)
CC1(C)C/C(=N/NC(N)=S)C(=NO)/C(=N\NC(N)=S)C1	59% (inactive)
Cc1cc2c(c(C(N)=O)c1C)-c1cccc(F)c1C2=O	32% (inactive)
CN(C)c1ccc(/C=C(\C#N)c2cccc(Cl)c2)cc1	-11% (inactive)
Cc1ccc(S(=O)(=O)NNc2nc(N(C)C)nc(N(C)C)n2)cc1	8% (inactive)
CC(NNC(=S)NCc1ccccc1)c1cc2ccccc2cn1 (stereo not drawn)	93% (active)
COc1ccc(Cc2c(-c3ccc(C)cc3)n[nH]c(=O)c2C2C(=O)N(c3ccccc3)N=C2c2ccccc2)cc1 (stereo not drawn)	94% (active)

Structure (SMILES)	growth inhibition
CC1(c2ccccc2)OC(=O)C=CC1=O (stereo not drawn)	99% (active)
CC1CCC(C)(C)c2cc([N+](=O)[O-])cc([N+](=O)[O-])c21 (stereo not drawn)	99% (active)
CC1(C)CC(=O)C(/C=N/c2nc(-c3cccc([N+](=O)[O-])c3)cs2)=C(O)C1	99% (active)
O=[N+]([O-])C(=C1Nc2ccccc2N1)C(Cl)=C(Cl)Cl	16% (inactive)
COc1ccc2c(c1)C1(C)CCCC(C)(C(=O)O)C1C(Br)C2=O (stereo not drawn)	96% (active)
COc1cc(NCC(C)(O)CN2CCC(C)CC2C)c2ncccc2c1 (stereo not drawn)	58% (inactive)
ClC/C=C/c1ccccc1	18% (inactive)
O=C(c1ccc(O)c(Br)c1)c1cc(Br)ccc1O	98% (active)
COc1ccc(OP2(Oc3ccc(OC)cc3)=NP(Oc3ccc(OC)cc3)(Oc3ccc(OC)cc3)=NP(Oc3ccc(OC)cc3)(Oc3ccc(OC)cc3)=NP(Oc3ccc(OC)cc3)(Oc3ccc(OC)cc3)=N2)cc1	-2% (inactive)
COc1ccccc1NC(=O)CSC(N)=O	21% (inactive)
Cc1ccc(N=C(N)Nc2ccc(C)cn2)nc1	72% (active)
FC(F)(F)c1nc(Cl)nc2nc[nH]c12	-8% (inactive)
O=[N+]([O-])c1ccccc1CC(c1c[nH]c2ccccc12)c1c[nH]c2ccccc12	81% (active)
O=C(O)C1CCCCC1.[Ag]	100% (active)
CC(C)c1ccc(O)c(O)c(=O)c1	64% (inactive)
CC(C)(C)c1ccc(Sc2ncnc3ccccc23)cc1	87% (active)
CC(C)NC(=O)CN1C(=O)NC(C)(c2ccccc2)C1=O (stereo not drawn)	13% (inactive)
COc1cccc(N2CCN(CC(O)COc3cc4c(c5c3CCCC5)CCCC4)CC2)c1 (stereo not drawn)	94% (active)
CC(CCN)(CCN)[N+](=O)[O-]	9% (inactive)

same assay, conditions: S. cerevisiae mlh1 rad18 strain growth inhibition; at 50.0 µM; active compounds read high

Structure (SMILES)	growth inhibition
CC1=CC2OC3CC4OC(=O)/C=C/C=C/C(C(C)O)OCC(=O)C(C)CC(=O)OCC2(CC1)C4(C)C31CO1 (stereo not drawn)	91.3% (active)
Cc1cc(=O)oc2c3c(ccc12)OC(c1ccc(Br)cc1)CC3=O (stereo not drawn)	-6.6% (inactive)
OCC(O)C(O)C(O)/C=N\Nc1ccccc1 (stereo not drawn)	18.1% (inactive)
CN(C)Cc1ccc2[nH]c3c(c2c1)CCCC3	65.1% (inactive)
CC(C)CCCC(C)C1CCC2C3CC=C4OC(=O)CCC4(C)C3CCC12C (stereo not drawn)	90.6% (active)
CC(C(=O)c1ccc2cc(Br)c3ccccc3c2c1)N(C)C (stereo not drawn)	99.3% (active)
O=[N+]([O-])c1ccccc1SCc1ccccc1	52.6% (inactive)
C(=P(c1ccccc1)(c1ccccc1)c1ccccc1)[P+](c1ccccc1)(c1ccccc1)c1ccccc1	99.2% (active)
CCOC(=O)N1CCN(C(=S)N/N=C(\C)c2ncccn2)CC1	99.2% (active)
CCC1(C)C(C#N)(C#N)C1(C#N)C#N	98.2% (active)
Cc1ccccc1C(O)(c1ccccc1C)C1(O)CCN(C)CC1	98.7% (active)
Oc1c(C(Nc2ccccn2)c2ccccc2)ccc2cccnc12 (stereo not drawn)	94.5% (active)
Cc1ccc(C(CN(C)C)C(=O)c2ccccc2)cc1C (stereo not drawn)	27.4% (inactive)
COC(=O)/C=C(\NC1CC(OC2C[C@](O)(C(C)=O)Cc3c(O)c4c(c(O)c32)C(=O)c2c(OC)cccc2C4=O)OC(C)C1O)C(=O)OC (stereo partly drawn)	98.3% (active)
CC1(C)C/C(=N/NC(N)=S)C(=NO)/C(=N\NC(N)=S)C1	74.5% (active)
Cc1cc2c(c(C(N)=O)c1C)-c1cccc(F)c1C2=O	90.5% (active)
CN(C)c1ccc(/C=C(\C#N)c2cccc(Cl)c2)cc1	-4.75% (inactive)
Cc1ccc(S(=O)(=O)NNc2nc(N(C)C)nc(N(C)C)n2)cc1	3.85% (inactive)
CC(NNC(=S)NCc1ccccc1)c1cc2ccccc2cn1 (stereo not drawn)	89.7% (active)
COc1ccc(Cc2c(-c3ccc(C)cc3)n[nH]c(=O)c2C2C(=O)N(c3ccccc3)N=C2c2ccccc2)cc1 (stereo not drawn)	96% (active)

Structure (SMILES)	growth inhibition
CC1(c2ccccc2)OC(=O)C=CC1=O (stereo not drawn)	99.5% (active)
CC1CCC(C)(C)c2cc([N+](=O)[O-])cc([N+](=O)[O-])c21 (stereo not drawn)	17.9% (inactive)
CC1(C)CC(=O)C(/C=N/c2nc(-c3cccc([N+](=O)[O-])c3)cs2)=C(O)C1	99% (active)
O=[N+]([O-])C(=C1Nc2ccccc2N1)C(Cl)=C(Cl)Cl	11% (inactive)
COc1ccc2c(c1)C1(C)CCCC(C)(C(=O)O)C1C(Br)C2=O (stereo not drawn)	72.2% (active)
COc1cc(NCC(C)(O)CN2CCC(C)CC2C)c2ncccc2c1 (stereo not drawn)	83.7% (active)
ClC/C=C/c1ccccc1	62.6% (inactive)
O=C(c1ccc(O)c(Br)c1)c1cc(Br)ccc1O	95.9% (active)
COc1ccc(OP2(Oc3ccc(OC)cc3)=NP(Oc3ccc(OC)cc3)(Oc3ccc(OC)cc3)=NP(Oc3ccc(OC)cc3)(Oc3ccc(OC)cc3)=NP(Oc3ccc(OC)cc3)(Oc3ccc(OC)cc3)=N2)cc1	78.8% (active)
COc1ccccc1NC(=O)CSC(N)=O	74% (active)
Cc1ccc(N=C(N)Nc2ccc(C)cn2)nc1	41.5% (inactive)
FC(F)(F)c1nc(Cl)nc2nc[nH]c12	-4.75% (inactive)
O=[N+]([O-])c1ccccc1CC(c1c[nH]c2ccccc12)c1c[nH]c2ccccc12	87.3% (active)
O=C(O)C1CCCCC1.[Ag]	90.5% (active)
CC(C)c1ccc(O)c(O)c(=O)c1	92.7% (active)
CC(C)(C)c1ccc(Sc2ncnc3ccccc23)cc1	91.6% (active)
CC(C)NC(=O)CN1C(=O)NC(C)(c2ccccc2)C1=O (stereo not drawn)	70.3% (active)
COc1cccc(N2CCN(CC(O)COc3cc4c(c5c3CCCC5)CCCC4)CC2)c1 (stereo not drawn)	54% (inactive)
CC(CCN)(CCN)[N+](=O)[O-]	15.4% (inactive)
